Common to all, as to assay: PBM binding z-score (relative to random genomic background probes); higher = stronger binding; sequences stand for … in GC…GCGATTGACAGCGTAGAATGAAGG
In assay [1] the test system is RARb homodimer (NR concentration 270 nM). An outline of the steps: (§1)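 For binding z-scores, the reference was random background probes on custom Agilent 4×180K protein-binding microarrays. These arrays were incubated 1 h with ligand-free nuclear receptor dimers in PBS pH 7.4, 2% milk, 0.02% Triton X-100, 1 mM DTT, 0.2 mg/mL BSA and 0.4 mg/ml salmon testes DNA. Fluorescence was scanned after antibody detection of each partner (one per run) and regression-normalized.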

The test system of assay [2] is RARg:RXRa (NR concentration 270 nM, RXRa partner concentration 90 nM). In a few lines:
as §1

Assay [3] concerns RARg homodimer (NR concentration 270 nM). An outline of the steps: as §1
Assay [4] relates to RXRa DBDmut IVT, anti-RXR (DBD mutation: RXRa K156A/R161A, NR concentration 90 nM). In a few lines: as §1
Assay [5] concerns RXRa homodimer (NR concentration 180 nM). An outline of the steps: as §1
The test system of assay [6] is THRa:RXRa (NR concentration 90 nM, RXRa partner concentration 90 nM). An outline of the steps:
as §1

The subject of assay [7] is THRa homodimer (NR concentration 90 nM). In a few lines: as §1
Assay [8] concerns VDR:RXRa (NR concentration 270 nM, RXRa partner concentration 90 nM). In a few lines:
as §1

The subject of assay [9] is VDR homodimer (NR concentration 270 nM). An outline of the steps: as §1

For the sequence CGTCCAAGGTCAATGGTCAGTGAAGAGATGACGG, the PBM binding z-score in [1] is 4.04; in assay [2], 5.46; in [3] it was 6.07; in [4] it was 3.36; in assay [5], 4.67; in assay [6], 3.6. The PBM binding z-score in assay [7] is 2.11; in assay [8] it was 3.55; in assay [9], 2.25.

Turning to ATCGAAAGGGCGACGAGGTGAGTATACACCGTTT, the PBM binding z-score in assay [1] was 1; in assay [2] it was 1.16; in [3], 1.28; in [4], -0.425; in assay [5], 0.969; in [6], 1.99. In addition, the figures for the PBM binding z-score in [7], in assay [8] and in [9] were 0.542, 1.32 and 0.597, respectively.

On to CCTAGCAGGCCAATCTGGGTCACTCTAGGCTTGA, for which the PBM binding z-score is 2.09 in [1]; 0.781 in assay [2]; 1.14 in assay [3]; 0.254 in assay [4]; 0.361 in [5]; 3.2 in assay [6]. Also, the PBM binding z-score in assay [7] was 0.202; in [8] it was 0.251; in assay [9], -0.375.

In the case of ACTATTAGTTGTGACGAGGGCAACCGATAGGTTG, the PBM binding z-score was determined as 1.21 in assay [1]; 0.579 in assay [2]; 0.719 in assay [3]; 0.601 in assay [4]; 0.491 in assay [5]; 1.32 in assay [6]. Also, the results for the PBM binding z-score in [7], in [8] and in assay [9] were 0.209, 0.506 and 0.862, respectively.

For CGCCCAAGGTCAATGCTAGGTCAGTGAAAGCATT, the PBM binding z-score in assay [1] turned out to be 5.07; in assay [2] it was 7.39; in [3], 6.43; in assay [4] it was 2.91; in assay [5], 5.06; in assay [6] it was 4.28. Besides, the PBM binding z-score in assay [7] is 2.72; in assay [8], 4.59; in assay [9] it was 2.51.

TCTTGTAGATCAAGCAGCTTAAGAAAGCCTGAGT: the PBM binding z-score in [1] was -0.672; in [2], -0.336; in [3], -0.59; in [4], 0.402; in assay [5], -0.293; in [6] it was -0.48. Besides, the PBM binding z-score in assay [7] was -0.676; in assay [8], 0.0668; in assay [9] it was -0.394.

GCAGACAGGTGAAACGAAGGTAACTCAGGGTGGC: the PBM binding z-score in assay [1] is 0.36; in assay [2], 1.1; in [3], 0.315; in [4] it was -0.588; in assay [5], 0.938; in [6] it was 1.42. Also, the PBM binding z-score in assay [7] was -0.157; in assay [8], -0.301; in [9], -0.798.

Regarding TCTTGTAGTTCAACAGGAGGTTAAGAAAGATCGA, the PBM binding z-score is 2.2 in assay [1]; 4.32 in assay [2]; 2.05 in assay [3]; 2.02 in assay [4]; 2.16 in assay [5]; 2.17 in [6]. In addition, the PBM binding z-score in [7] was -0.466; in assay [8] it was 2.57; in [9], 1.11.

With GCGACCGGGGCAAAGCAGGTTACCATAAGGTTGG, the PBM binding z-score in assay [1] was 1.47; in assay [2], 1.97; in [3], 1.54; in [4] it was -0.485; in [5], 0.949; in [6], 3.71. The PBM binding z-score in assay [7] was -0.0146; in assay [9], -0.132.

Consider ATCTCTAGGTGAGACTCAGTTCAGTGAAGAACGC, for which the PBM binding z-score was 0.564 in assay [1]; 0.527 in assay [2]; 0.376 in [3]; 0.062 in assay [4]; 0.00106 in [5]; 0.954 in [6]. The PBM binding z-score in assay [7] is 0.42; in assay [8] it was 0.863; in assay [9], 0.761.

In the case of GGAACGAGGGCACTCGAGTTGATAGCATGGCGAT, the PBM binding z-score in [1] amounted to 0.585; in [2], 0.902; in assay [3] it was 1.45; in [4], 2.21; in [5], 0.67; in assay [6] it was 2.41. In addition, the PBM binding z-score in assay [7] is -0.47; in assay [8], 2.64; in assay [9], 1.75.

Regarding TCTTGTAGATTAAGCAGGTTAAGAAAGCCTGAGT, the PBM binding z-score in assay [1] was 0.394; in assay [2], -0.0145; in assay [3] it was -0.457; in [4], 0.673; in [5] it was 0.377; in [6], 0.509. Moreover, the figures for the PBM binding z-score in [7], in assay [8] and in assay [9] were -0.386, 0.313 and 0.113, respectively.

On to ACAGACAGGAGAGTGAAGGTAACTCAGCTGGACG, for which the PBM binding z-score was 0.0737 in assay [1]; 0.0775 in assay [2]; 0.235 in assay [3]; -0.483 in [4]; 0.0394 in [5]; 0.195 in [6]. The PBM binding z-score in assay [7] was 0.113; in assay [8], -0.068; in [9], -0.235.

For the sequence TCATATAGGAAATACAGGTGAAAGTCGGCATCTA, the PBM binding z-score in assay [1] was 0.167; in assay [2], 0.527; in assay [3], 0.553; in assay [4] it was 2.12; in assay [5] it was 1.37; in assay [6], 0.441. Also, the PBM binding z-score in assay [7] turned out to be 0.299; in [8], 1.02; in assay [9] it was 0.241.

With GGAACGAGGGCATTCGAGTTGACAGCATGGCGAT, the PBM binding z-score was found to be 0.801 in [1]; 1.2 in assay [2]; 1.69 in assay [3]; 3.06 in assay [4]; 0.845 in assay [5]; 3.83 in assay [6]. For the same sequence, the results for the PBM binding z-score in [7] and in [9] were -0.733 and 2.99, respectively.

Regarding AGGCAAAGTTCATCTAGGTAACGTAAGATATGCT, the PBM binding z-score in assay [1] turned out to be 3.56; in assay [2], 5.33; in assay [3] it was 5.75; in assay [4] it was 4.59; in [5], 4.37; in [6], 3.18. The figures for the PBM binding z-score in assay [7] and in assay [9] were 0.436 and 4.85, respectively.

The values are drawn from the supplement of paper PMC6555819.
